Here are results for 20 molecules from PubChem BioAssay AID1053188 (Broad Institute, 2014).

As a reminder, the inhibition is the drop in the measured response relative to a control, in per cent.

Where “and” joins values, the source holds several entries; their conditions need not be identical. Equal entries are not always repeated. Among all 83,000 compounds or so, about 780 (0.94%) were called active.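 Rule for the calls: active = mean inhibition of at least 50% with a set share of replicates also reaching that level; inconclusive = no clear call, values can overlap the other calls; inactive = the rest.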 Only a selection was taken, and actives are over-represented in it overall. Where a structure was tested more than once in an assay, its records may differ in their call.

This experiment in a line: CD40 pathway blockade in BL2 B cells – cell-based, luciferase reporter, single point, primary screen (AID 1053188).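 Note: 0% = neutral control wells and 100% = IKK inhibitor VII at 50 µM.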 The note with it: BL2 NF-kB luciferase reporter, CD40L-induced, 4 h, stronger effect = higher value; at 10 µM unless noted. On the technique in general: A reporter such as luciferase makes a cellular process visible.
Take `O=C(Nc1ccc(Cl)cc1)Nc1nnc(/C=C/c2ccccc2)s1`: the inhibition is -0.929% (inactive).
As to `CS(=O)(=O)Nc1ccc2c(c1)[C@H]1C[C@@H](CC(=O)NCCc3ccccc3)O[C@@H](CO)[C@H]1O2`, the inhibition is -1.64% [at 25 µM] (inactive).
As for `C[C@@H]1C(=O)N[C@H](c2ccc3c(c2)OCO3)CC=CC[C@H](C)Oc2ccccc2C(=O)N1C` (mixture of isomers), the inhibition is 3.83% [at 25 µM] (inactive).
On to `CN(C)CCNC(=O)Nc1cccc(Cl)c1Cl`, for which the inhibition was 7.22% (inactive).
For `O=C(C1CCCCC1)N1C[C@@H]2N[C@H](C1)C2c1ccc(-c2cccc(F)c2)cc1` (stereo not given in full) the value was 26.1% (inactive) and -22.9% (inactive); for `O=C(NC(=O)c1ccccc1)NC(=O)c1ccccc1`, -13.8% (inactive).
With `Cc1ccc(S(=O)(=O)N2CCN(C(=O)Cc3sc(C)nc3-c3ccc(F)cc3)CC2)c(C)c1`, the inhibition was -8.23% (inactive).
Take `Fc1ccc(-c2ccc(NCCN3CCOCC3)nn2)cc1`: the inhibition was -11.3% (inactive).
On to `COc1cccc(NC(=O)COC(=O)c2ccc3ccccc3n2)c1`, for which the inhibition was -7.67% (inactive).
Take `Cn1cnc(S(=O)(=O)N2C[C@@H]3N[C@H](C2)C3c2ccc(-c3ccccc3F)cc2)c1` (stereo not given in full): the inhibition is 52.9% [at 25 µM] (active) and 10.8% [at 25 µM] (inactive).
In the case of `C/C=C/c1ccc(C2[C@H]3CNC[C@@H]2N3Cc2cccc(F)c2)cc1` (stereo not given in full), the inhibition was 0.374% (inactive) and -2.51% (inactive).
Consider `COc1cc(C(=O)CCc2ccc3c(c2)OCO3)cc(OC)c1OC`, for which the inhibition was 1.79% (inactive).
With `N#C[C@H]1N[C@H](CO)[C@@H]1c1ccc(C#Cc2ccccc2F)cc1`, the inhibition is -56.4% [at 25 µM] (inactive).
As for `N#C[C@@H]1[C@@H](c2ccc(C#Cc3cccc(F)c3)cc2)[C@@H](CO)N1C(=O)C1CCC1`, the inhibition is -11.1% (inactive).
With `CC(NC(=O)c1ccccc1)C(=O)Nc1ccccc1` (stereo not given), the inhibition is 3.04% (inactive).
In the case of `N#C[C@@H]1N[C@@H](CO)[C@@H]1c1ccc(C#Cc2ccccc2F)cc1`, the inhibition is -72.6% [at 25 µM] (active).
For `C[C@H]1CN([C@@H](C)CO)C(=O)CCCn2cc(nn2)CO[C@H]1CN(C)C(=O)Nc1cccc(C(F)(F)F)c1` the value was 3.26% [at 25 µM] (inactive).
On to `Fc1ccccc1COc1ccccc1CNCc1ccncc1`, for which the inhibition was 0.766% (inactive).
Regarding `Cc1ccsc1C(=O)OCC(=O)c1cc(C)n(CC2CCCO2)c1C` (stereo not given), the inhibition was 94% (active).
Regarding `O=C(Cc1ccccn1)N1CC(=O)N2[C@H](CO)[C@@H](c3ccc(C#CC4CCCC4)cc3)[C@H]2C1`, the inhibition is -16.2% (inactive).
